Source: PubChem (Buhrlage Lab, Dana-Farber Cancer Institute and Novartis Institutes for BioMedical Research (Cambridge, Mass))
USP8 inh: human USP8 deubiquitinase inhibition. P40818. purified USP8, Ub-rhodamine cleavage fluorescence, 30 min. inhibition, % at 20 µM. 4.2% of 47,000 active
USP10 block: inhibitors of human USP10 deubiquitinase; Q14694; purified USP10, Ub-rhodamine fluorescence, 60 min; inhibition, % at 20 µM; 1.1% of 47,000 active
USP7 inh: blocks human USP7 ubiquitin-rhodamine cleavage; inhibition, % at 20 µM; AID 1645854; purified USP7, Ub-rhodamine cleavage fluorescence; 0.3% of 47,000 active; Q93009
Target sequence (Q93009 whole entry, looked up): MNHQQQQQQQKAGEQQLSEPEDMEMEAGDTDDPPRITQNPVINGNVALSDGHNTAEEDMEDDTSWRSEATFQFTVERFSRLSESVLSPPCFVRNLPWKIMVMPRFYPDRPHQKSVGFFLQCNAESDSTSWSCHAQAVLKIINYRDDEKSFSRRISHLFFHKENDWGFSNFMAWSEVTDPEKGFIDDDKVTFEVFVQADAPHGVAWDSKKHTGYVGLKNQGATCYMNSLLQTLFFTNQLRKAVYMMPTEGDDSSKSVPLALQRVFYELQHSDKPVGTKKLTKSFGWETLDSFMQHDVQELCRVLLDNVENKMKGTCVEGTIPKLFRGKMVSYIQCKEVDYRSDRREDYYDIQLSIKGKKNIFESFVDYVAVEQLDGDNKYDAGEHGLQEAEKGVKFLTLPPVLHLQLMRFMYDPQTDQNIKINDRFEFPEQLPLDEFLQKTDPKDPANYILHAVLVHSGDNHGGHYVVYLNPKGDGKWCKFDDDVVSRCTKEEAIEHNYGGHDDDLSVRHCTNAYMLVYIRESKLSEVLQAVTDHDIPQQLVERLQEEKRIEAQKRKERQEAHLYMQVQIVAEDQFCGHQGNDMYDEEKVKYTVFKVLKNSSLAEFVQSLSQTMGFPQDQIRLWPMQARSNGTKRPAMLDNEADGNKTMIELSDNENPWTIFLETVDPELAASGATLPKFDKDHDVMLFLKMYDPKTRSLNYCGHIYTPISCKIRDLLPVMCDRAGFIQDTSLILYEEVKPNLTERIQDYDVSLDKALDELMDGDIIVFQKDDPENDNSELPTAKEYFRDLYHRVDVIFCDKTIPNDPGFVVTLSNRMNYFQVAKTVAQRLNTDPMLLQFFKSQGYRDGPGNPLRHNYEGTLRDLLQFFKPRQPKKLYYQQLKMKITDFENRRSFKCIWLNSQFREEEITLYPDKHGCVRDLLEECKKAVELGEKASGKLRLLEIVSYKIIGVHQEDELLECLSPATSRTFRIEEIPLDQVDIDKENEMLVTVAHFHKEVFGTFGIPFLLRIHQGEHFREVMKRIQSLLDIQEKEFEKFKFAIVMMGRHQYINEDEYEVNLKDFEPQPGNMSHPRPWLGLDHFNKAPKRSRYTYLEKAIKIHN
UCHL1 block: blocks human UCHL1 ubiquitin-rhodamine cleavage | 0.2% of 47,000 active | AID 1645859 | P09936 | purified UCHL1, Ub-rhodamine cleavage fluorescence | inhibition, % at 20 µM
Numbers without * were called inactive. This is a sample that favours compounds with a hit; in the whole collection about 5% have one here. Cut-off read from the data, not from the text of the source: active = inhibition above about 30%; inactive = the rest.

SMILES	USP8 inh	USP10 block	USP7 inh	UCHL1 block
O=C1CC[C@H](O)c2cccc(O)c21	0	2	0	0
Cc1cccc(C)c1NC(=O)Cn1c(=O)n(CCCCC(=O)NCc2ccc3c(c2)OCO3)c(=O)c2ccccc21	69*	54*	17	4
COc1cccc2sc(N3CCN(C(=O)c4ccn(C)n4)CC3)nc12	7	0	-3	-2
CSc1ccc(CNC(=O)Cn2nc(C)c3c(C)n(-c4ccccc4)nc3c2=O)cc1	89*	46*	21	18
CN1C(=O)OC[C@@H]2CCN(C(=O)CCc3c[nH]c4ccccc34)C[C@H]21	2	-1	4	1
CN(Cc1ccccc1)C(=O)Cn1c(=O)[nH]c2c(-c3ccccc3F)c[nH]c2c1=O	11	-3	4	-4
CC1=C(C)C(c2c(-c3ccc(C)cc3)[nH]c3ccccc23)N(C(C)(C)C)C1=O (stereo unspecified)	90*	41*	32*	13
O=C(Cn1c(=O)n(CCC(=O)NC2CCCC2)c(=O)c2ccccc21)Nc1ccccc1F	15	2	6	3
O=C(NCc1ccc(Cl)cc1)c1cc2c(s1)-c1ccccc1OC2	74*	44*	14	3
COC(=O)C1=CC(OC)=C(Cl)C(=O)C12OC(=O)c1c(O)cc(C)cc1O2 (stereo unspecified)	-4	2	-92	33*
CCOC(=O)c1ccccc1NC(=O)C(=O)CC(=O)c1ccc(OC)cc1	78*	3	0	-2
COc1ccc(Cl)cc1NC(=O)Cn1c(=O)n(CCCC(=O)NCc2ccc(C)cc2)c(=O)c2sccc21	68*	69*	18	4
COc1c(C)c(C(O)C(C)O)c2[nH]c3ccc(CC=C(C)C)cc3c2c1O (stereo unspecified)	63*	4	-15	12
CCc1nnc(-c2cc(S(=O)(=O)N3CCN(c4ccccn4)CC3)c[nH]2)o1	40*	23	9	3
Cc1ccc(C(=O)Nc2ccc(Cl)cn2)c(C)c1	-111	2	2	3
CC(=O)Nc1ccc(S(=O)(=O)Nc2ccc(C#N)cc2)cc1Cl	9	2	0	1
O=C(Nc1cc(C(F)(F)F)ccc1N1CCOCC1)c1cccc(-n2cnnc2)n1	13	-4	-5	-3
COc1ccc(NC(=O)Cn2c(=O)n(CCC(=O)NCc3ccccc3)c(=O)c3sccc32)cc1Cl	19	49*	20	4
COc1ccc(C(=O)COC(=O)/C=C/c2ccc(S(=O)(=O)Nc3cccc(S(N)(=O)=O)c3)cc2)cc1	-6	23	5	5
O=C(Nc1ccc(Cl)cc1F)c1cc(-c2ccncc2)n[nH]1	-2	6	3	0
Cc1c(N2CCC(C(=O)NC3CCCCC3)CC2)c(=O)n(C)c(=O)n1C	-18	-7	-13	-10
Cc1nc(-n2cccc2)sc1C(=O)NC1CCCC1	-13	-1	-4	-2
O=C(Cn1cc(S(=O)(=O)Cc2ccccc2)c2ccccc21)Nc1ccccc1	34*	-5	0	-8
Cc1cc(C(=O)CSc2nc3ccccc3[nH]2)c(C)n1Cc1ccco1	57*	9	15	16
COc1cc(NC(=O)c2ccco2)c(C(=O)OCC(=O)c2c[nH]c3ccccc23)cc1OC	44*	-1	-14	-6
SMILES	USP8 inh	USP10 block	USP7 inh	UCHL1 block
O=C1CN(C(=O)CC2CCCCC2)C(c2ccccc2)c2cc(Cl)ccc2N1 (stereo unspecified)	34*	12	-24	12
COc1ccc(-c2nc(C)c(C(=O)NCc3ccc(S(N)(=O)=O)cc3)s2)cc1	-71	9	2	1
Cn1nc(C2CCCN(S(=O)(=O)c3ccc(F)cc3)C2)c2nccnc21 (stereo unspecified)	9	-5	-7	-6
O=C(CCc1ccc(S(=O)(=O)N2CCOCC2)cc1)OCC(=O)c1ccc(-c2ccccc2)cc1	31*	38*	10	1
N#Cc1ccccc1NC(=O)C1CC(=O)N(CCc2ccc(F)cc2)C1 (stereo unspecified)	1	2	1	1
O=C(NC1CCN(Cc2ccccc2)CC1)c1[nH]nc2c1CCc1ccccc1-2	0	1	2	4
CC(=O)Nc1ccc(S(=O)(=O)N2CCCC(C(=O)Nc3cccc4ccccc34)C2)cc1 (stereo unspecified)	1	5	0	1
COc1ccc(N2C(=O)[C@@H]3[C@H]4c5ccccc5C=CN4C(C(=O)Nc4ccc5c(c4)OCO5)[C@@H]3C2=O)cc1 (stereo partly specified)	87*	-7	-155	-144
COc1cccc(C(=O)Nc2nc(-c3ccco3)c(-c3ccco3)s2)c1	62*	-8	50*	52*
Nc1ncnc2sc(Nc3ccc([N+](=O)[O-])cc3)nc12	50*	13	20	7
Cc1ccc(S(=O)(=O)CCC(=O)OCC(=O)c2cc(C)n(-c3ccc4c(c3)OCO4)c2C)cc1	58*	6	5	4
CC(C)N1Cc2cc(C(=O)N3CCN(C(=O)OC(C)(C)C)CC3)sc2C1	2	-1	-45	2
CCC(=O)N1c2ccccc2NC2=C(C(=O)CC(c3ccco3)C2)C1c1ccc(OC)c(OC)c1 (stereo unspecified)	0	0	1	0
COc1ccc(-c2cc(C)no2)cc1S(=O)(=O)Nc1ccc(-c2ccno2)cc1	59*	4	1	1
O=C(CSc1nc2ccccc2[nH]1)c1ccccc1F	-1	1	-2	0
CCN(CC)c1ccc(NC(=O)c2cc(=O)[nH]c3ccccc23)cc1	17	-2	3	-1
COc1cc(OC)c(NC(=O)Cn2c(=O)n(-c3ccc(CC(=O)NCC4CCCO4)cc3)c(=O)c3ccccc32)cc1Cl (stereo unspecified)	0	0	4	4
COc1cc2c(cc1OC)C(COc1cc(C)cc(C)c1)NCC2 (stereo unspecified)	65*	-6	-9	-12
Cc1ccc2c(c1)c(=O)c(C(=O)c1ccccc1)cn2CC(=O)Nc1ccc(C)c(Cl)c1	59*	15	18	5
c1ccc(-c2cc3c(NCc4ccccn4)ncnc3s2)cc1	21	5	-4	7
O=C(Cn1c(=O)n(Cc2ccccc2)c(=O)c2ncccc21)NCc1ccccc1Cl	50*	51*	33*	9
O=C(CCn1c(=O)c2ccccc2n(Cc2ccc([N+](=O)[O-])cc2)c1=O)NCc1ccco1	-19	20	-11	2
CN1C(=O)c2cc(S(=O)(=O)NCc3ccccc3F)ccc2Oc2cccnc21	8	6	7	4
O=S(=O)(Cc1ccc(F)cc1)c1c[nH]c2ccccc12	68*	2	1	4
Cc1ccc2[nH]c3c(=O)n(Cc4ccc(N(C)C)cc4)cnc3c2c1	88*	28	29	8
Fc1ccccc1Cc1nnc(C2(c3cccc(Cl)c3)CCOCC2)o1	10	0	-27	2
COc1ccc(O)c(C(=O)c2cc(C#N)c(=O)n(-c3cccc(C(F)(F)F)c3)c2)c1	65*	-3	-150	-159
NC(=O)C[C@@H](NC(=O)[C@@H]1CCCN1C(=O)[C@H](Cc1ccccc1)n1c(=O)[nH]c2ccccc2c1=O)C(=O)O	8	1	4	-1
